Screening results: PubChem BioAssay, National Center for Advancing Translational Sciences (NCATS)
A selection: hits, their analogues and other compounds. The true share with any hit is near 19%.
TGFb inhibitor: TGF-b pathway inhibition; 1.2% of 410,000 active; HepG2 CAGA-GFP TGF-b/SMAD3 reporter, GFP fluorescence, 18 h; TGF-beta stimulated, 500 pg/mL final; AID 588855; Potency, µM (doses to about 46.1 µM), for the others: top-dose activity, negative = inhibition, most hits filed as inhibitors; also: potency is read from the fitted curve at half-maximal effect; % is scaled to controls: 0 for no effect and ±100 for the full control effect; nearly all actives have a fitted effect of over 65% in size
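Smad-responsive CAGA-GFP expression was quantified in HEPG2 cells exposed to compounds and 500 pg/mL final TGF-beta for 18 h at 37 degrees C; unstimulated wells defined full inhibition.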
TDP1 cell CPT: growth inhibition of DT40 Tdp1-/-;hTDP1 cells with camptothecin (screen for TDP1 inhibitors); chicken DT40 Tdp1-/-;hTDP1 cells + 20 nM CPT, ATP luminescence, 48 h; Potency, µM (titrated, usually from 46.2 µM), inactives show at the top dose activity change, negative = growth inhibition, most hits filed as inhibitors; 12% of 420,000 active; AID 686979; also: potency is read from the fitted curve at half-maximal effect; % is scaled to controls: 0 for no effect and ±100 for the full control effect; nearly all actives have a fitted effect of over 55% in size
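Cell growth measured by CellTiter-Glo luminescence after a minimum 48 h, 37 C compound exposure with 20 nM CPT in Tdp1-knockout DT40 cells stably expressing hTDP1, seeded 400/well; qHTS titration format.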
IL1B secr inh: inhibitors of inflammasome signaling (IL-1 beta secretion); THP-1 LPS/ATP IL-1B secretion, AlphaLISA, 16 h; active compounds read low; activity change, % at 57.5 µM; AID 743279; 4.7% of 360,000 active; in the data active = activity change below about -50%; inconclusive = mostly about -30% to -49%; also: % is scaled to controls: 0 for no effect and ±100 for the full control effect
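THP-1 cells pretreated 1 hr with compounds (up to 57.5 uM final), then stimulated with LPS (250 ng/mL final) plus ATP (1.25 mM final); secreted IL-1B measured by AlphaLISA after 16 hr, decreased signal indicating inhibition.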
DT40 TDP1 no CPT: qHTS for Inhibitors of human tyrosyl-DNA phosphodiesterase 1 (TDP1): qHTS in cells in absence of CPT. DT40 Tdp1-/- hTDP1 cells, no CPT, ATP luminescence, 48 h. Potency, µM (titrated, usually from 46.2 µM), for inactives: at the highest dose activity change, negative = growth inhibition, actives largely listed as inhibitors. 15% of 420,000 active; also: potency is read from the fitted curve at half-maximal effect; % is scaled to controls: 0 for no effect and ±100 for the full control effect; nearly all actives have a fitted effect of over 55% in size
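No-CPT arm: Tdp1-/-;hTDP1 DT40 cells (400/well) plus compounds, incubated ≥48 hr at 37 °C. Readout CellTiter-Glo luminescence.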
ASM inhibitor: inhibitors of human secretory acid sphingomyelinase | placental ASM, HMU-PC fluorogenic substrate, 60 min | Potency, µM (doses to about 57.5 µM), for the others: at the highest dose activity change, negative = inhibition, usual class: inhibitors | 0.006% of 340,000 active | AID 504937; also: potency is read from the fitted curve at half-maximal effect
Target sequence (P17405 47-631 limits assumed): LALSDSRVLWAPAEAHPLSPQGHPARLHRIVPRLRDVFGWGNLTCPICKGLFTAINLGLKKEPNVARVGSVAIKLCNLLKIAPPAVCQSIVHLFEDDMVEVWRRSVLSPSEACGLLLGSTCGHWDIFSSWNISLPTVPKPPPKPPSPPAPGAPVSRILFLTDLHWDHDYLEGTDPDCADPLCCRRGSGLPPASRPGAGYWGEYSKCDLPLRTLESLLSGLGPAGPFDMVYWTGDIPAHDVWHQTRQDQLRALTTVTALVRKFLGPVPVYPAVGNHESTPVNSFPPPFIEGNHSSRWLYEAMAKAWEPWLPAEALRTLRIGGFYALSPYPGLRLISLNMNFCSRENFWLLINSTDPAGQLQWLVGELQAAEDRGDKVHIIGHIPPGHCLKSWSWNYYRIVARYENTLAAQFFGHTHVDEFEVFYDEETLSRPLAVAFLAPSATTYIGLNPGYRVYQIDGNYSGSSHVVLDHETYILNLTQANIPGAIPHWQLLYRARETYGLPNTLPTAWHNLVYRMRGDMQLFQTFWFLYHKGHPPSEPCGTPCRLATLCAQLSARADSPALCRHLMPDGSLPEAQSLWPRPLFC
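qHTS format. ASM enzyme prepared from human placenta hydrolyses the fluorogenic substrate HMU-PC0 (9 uM final) over 60 min at 37 °C after a 10 min compound preincubation.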
HepG2 tox: kills HepG2 cells in TGF-b inhibitor counter-screen; Potency, µM (top dose mostly 46.1 µM), for the others: at the highest dose activity change, negative = cytotoxicity, actives largely listed as cytotoxic; AID 588856; 0.76% of 410,000 active; HepG2 CAGA-GFP viability, ATP luminescence, 18 h; also: potency is read from the fitted curve at half-maximal effect
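HepG2 CAGA-GFP cells (1000/well, DMEM with 1% FBS) received compound, then TGF-beta at 500 pg/mL final, and were incubated 18 hours at 37 degrees C. Viability was read by CellTiter-Glo luminescence. Media-only wells were set as complete cell-killing and DMSO as no toxicity.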
Numbers without * were called inactive; i = inactive; u = inconclusive; x = no result shown; [ ] = remark or other dose. Unless noted, calls follow the shape of the dose curve; as a rule, active = well fitted curve in the direction sought with a large enough effect; inconclusive = small, poorly fitted or top-dose-only effect, or another doubt; inactive = no such curve, though single readings can be large; an effect the other way counts as inactive or inconclusive.

SMILES	TGFb inhibitor	TDP1 cell CPT	IL1B secr inh	DT40 TDP1 no CPT	ASM inhibitor	HepG2 tox
COc1ccccc1NC(=O)c1ccc(NC(=O)c2cc3c(s2)CCC3)cc1	-5%	u	170	16µM*	-8%	-13%
COc1ccc(CNC(=O)[C@@H]2CC=C[C@@H]3CCN(Cc4ccc(OC)c(OC)c4)C(=O)[C@@H]32)cc1	3%	-15%	x	-13%	x	-41%
CCOc1ccccc1NC(=O)c1nc[nH]c1C(=O)Nc1ccccc1OCC	-6%	16µM*	25	u	29%	1%
Cc1ccsc1CN(C)CC(=O)Nc1ccc([N+](=O)[O-])cc1Cl	1%	-4%	-79*	u	0%	-9%
COc1cccc(CN2CCc3nnc(CCc4ccccc4)n3CC2)c1OC	x	0%[9.04 µM]	x	-9%	x	x
Cc1cccc(C)c1NC(=O)NCCc1c[nH]c2ccccc12	13%	u	x	u	x	-25%
O=C(/C=C/c1ccccc1Cl)N(Cc1ccc(Cl)cc1)C1CCS(=O)(=O)C1 (stereo unspecified)	-36%	u	-57*	u	-15%	7%
COc1cccc(/C=C2\CCC(C3CCCC3)C2=O)c1 (stereo unspecified)	u	8%	35	12%	1%	6%
Cc1ccn2c(Nc3ccc(F)cc3)c(-c3ccccn3)nc2c1	85%	10µM*	x	13µM*	x	69%
CCOc1ccc2nc(N3CCCC(C(=O)Nc4cc(Cl)c(OC)cc4OC)C3)sc2c1 (stereo unspecified)	22%	18µM*	x	13µM*	x	-10%
Cc1cccc(N2CCN(S(=O)(=O)c3ccc(-c4ccc(=O)[nH]n4)o3)CC2)c1C	u	u	6	-22%	-3%	-26%
Cn1c(=O)c2c(SCC(=O)N3CCc4ccccc43)nc(-c3cccc(F)c3)nc2n(C)c1=O	-24%	-8%	x	-10%	x	4%
COc1ccc(C(=O)NCC2(N3CCCCC3)CCCCC2)cc1S(=O)(=O)N(C)C	26%	3%	17	2%	1%	5%
CC[C@H](CC[C@@H](C)[C@H]1CC[C@H]2[C@@H]3CC=C4C[C@@H](O)CC[C@]4(C)[C@H]3CC[C@]12C)C(C)C	x	7%	x	4%	x	x
CCOC(=O)c1[nH]cnc1N=Nc1c(O)ccc2ccccc12	0%	5.2µM*	43	5.8µM*	-2%	4%
Fc1ccc2cnc(-c3ccccc3)c(-c3cccc(C(F)(F)F)c3)c2c1	u	16µM*	26	18µM*	-12%	-19%
CC(NC(=O)c1ccccc1)C(=O)NC1CCCc2ccccc21 (stereo unspecified)	4%	-10%	-1	-4%	-3%	0%
Cn1c(=O)c2cc(NC(=S)NC3CCCCC3)ccc2n1Cc1ccc(Cl)cc1	-27%	u	-57*	23µM*	x	-23%
O=C(Nc1ccccc1)N1CCCC1	-7%	6%	-1	2%	3%	4%
Cc1ccc(NC(=S)NC2CCCCC2)cc1S(=O)(=O)N(C)C	-6%	u	0	u	-1%	-10%
CC1Cc2ccccc2N1C(=O)CSc1nnnn1C (stereo unspecified)	5%	-23%	11	-9%	4%	-22%
Clc1ccccc1-c1nc2ccccc2c2nc3ccccc3n12	0%	u	10	13µM*	-5%	-5%
CCc1nn2c(=O)c(S(=O)(=O)Nc3ccc(C(C)C)cc3)c(C)nc2s1	-8%	u	12	16µM*	-11%	-9%
CCC(C)c1ccccc1NC(=O)C(C)N(C)Cc1cccc(OC)c1 (stereo unspecified)	u	u	-6	16µM*	1%	-7%
O=c1c(CCc2ccccc2)nc2cncnc2n1Cc1ccccc1Cl	x	-15%	x	-6%	x	x
SMILES	TGFb inhibitor	TDP1 cell CPT	IL1B secr inh	DT40 TDP1 no CPT	ASM inhibitor	HepG2 tox
COc1ccc(NC(=O)CN(C)CC(=O)c2[nH]c(C)c(C(C)=O)c2C)cc1	7%	u	11	u	3%	-14%
Nc1nonc1-n1nnc(C(=O)N/N=C/c2ccc(Cl)cc2Cl)c1CN1CCOCC1	23%	-13%	-4	-14%	-3%	-1%
CCN(Cc1ccncc1)Cc1ccc2c(c1)CN(C(=O)c1ccc(OC)cc1)CCO2	x	-1%[9.04 µM]	x	-27%	x	x
CC(C)CCN(C)C1CCN(S(=O)(=O)c2cccc(C(F)(F)F)c2)CC1	-13%	-10%	-53*	-21%	1%	-43%
Cc1cc(-c2csc(Nc3ccccn3)n2)ccc1F	u	u	-58*	21µM*	-3%	-20%
O=C(CSc1nc2ccccc2c(=O)[nH]1)c1ccccc1	-33%	21µM*	3	29µM*	-2%	-16%
Cc1ccc(-c2noc(-c3nnn(CC(=O)Nc4cc(C)cc(C)c4)c3N)n2)cc1	x	1.3µM*	x	1.5µM*	x	4%
CCc1ccc(OCC(=O)N(Cc2ccco2)Cc2ccccc2Cl)cc1	x	u	x	13µM*	x	-32%
O=C(CSc1nc2c([nH]c3ccccc32)c(=O)n1-c1ccc(F)cc1)NCc1ccco1	-6%	u	6	u	39%	-21%
COc1ccc(N2C(=O)C3CC=C(Cl)CC3C2=O)cc1 (stereo unspecified)	5%	0%	14	-1%	-1%	-10%
CCOc1ccc2nc(N3CCN(C(=O)c4ccco4)CC3)sc2c1	-1%	u	x	18µM*	x	-23%
CCN(CC)S(=O)(=O)c1ccc(/C=C/C(=O)Nc2ccc(N3CCOCC3)cc2)cc1	-26%	u	-7	21µM*	-9%	-13%
COc1ccccc1CNC(=O)Cn1ncc2c3ccccc3n(Cc3ccccc3C)c2c1=O	-1%	7.3µM*	x	16µM*	x	-13%
COCCSc1ccccc1C(=O)N1CCC(Cc2ccccc2)CC1	-4%	u	-54*	-27%	0%	-2%
CCCCn1c(N)c(N(CCC(C)C)C(=O)C2CC(=O)N(c3ccc(OC)cc3OC)C2)c(=O)[nH]c1=O (stereo unspecified)	-1%	-2%	11	-17%	x	3%
